# Test results: paper PMC7862700, “An all-to-all approach to the identification of sequence-specific readers for epigenetic DNA modifications on cytosine”
# Legend:
# Experiment in all cases: DAPPL (digital affinity profiling via proximity ligation, sequencing); 10 mM Tris-HCl pH 7.5, 50 mM NaCl, 1 mM DTT, 4% glycerol, room temperature, 30 min; GST-TFs on glutathione beads, 16-mer random dsDNA library, 0.1% formaldehyde crosslink after washing; high values mean tight binding
# FLI1 = molecular target: T1, FLI1 (Homo sapiens, UniProt Q01543 1-452); conditions: protein: recombinant; tags: N-terminal GST; dsDNA, one strand shown
# T1 sequence: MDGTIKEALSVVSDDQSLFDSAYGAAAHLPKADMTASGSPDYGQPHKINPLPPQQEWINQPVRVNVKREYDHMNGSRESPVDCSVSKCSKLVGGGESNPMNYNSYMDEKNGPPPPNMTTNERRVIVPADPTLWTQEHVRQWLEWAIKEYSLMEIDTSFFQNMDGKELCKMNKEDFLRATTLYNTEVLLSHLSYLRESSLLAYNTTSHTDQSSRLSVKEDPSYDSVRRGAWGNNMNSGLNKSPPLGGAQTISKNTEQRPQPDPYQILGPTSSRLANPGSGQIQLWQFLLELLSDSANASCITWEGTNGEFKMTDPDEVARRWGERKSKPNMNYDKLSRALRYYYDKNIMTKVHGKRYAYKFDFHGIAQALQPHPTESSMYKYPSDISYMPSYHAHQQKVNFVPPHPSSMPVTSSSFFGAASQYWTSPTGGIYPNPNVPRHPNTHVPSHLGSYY
# Method in brief: (§1)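 Human transcription factors were made in yeast as GST fusions, captured on glutathione beads and barcoded with DNA. With a tag-only sample included, the pool was incubated with 200 nmole of a random double-stranded 16-mer DNA library in Tris/NaCl/DTT/glycerol buffer at room temperature for 30 min, then crosslinked with 0.1% formaldehyde after washing, ligated by proximity, amplified and sequenced. For binding signal, each hexamer's read frequency for a factor is divided by its frequency for the tag-only sample.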
# ELK1 = molecular target: T2, ELK1 (Homo sapiens, UniProt P19419 1-428); conditions: protein: recombinant; tags: N-terminal GST; dsDNA, one strand shown
# T2 sequence: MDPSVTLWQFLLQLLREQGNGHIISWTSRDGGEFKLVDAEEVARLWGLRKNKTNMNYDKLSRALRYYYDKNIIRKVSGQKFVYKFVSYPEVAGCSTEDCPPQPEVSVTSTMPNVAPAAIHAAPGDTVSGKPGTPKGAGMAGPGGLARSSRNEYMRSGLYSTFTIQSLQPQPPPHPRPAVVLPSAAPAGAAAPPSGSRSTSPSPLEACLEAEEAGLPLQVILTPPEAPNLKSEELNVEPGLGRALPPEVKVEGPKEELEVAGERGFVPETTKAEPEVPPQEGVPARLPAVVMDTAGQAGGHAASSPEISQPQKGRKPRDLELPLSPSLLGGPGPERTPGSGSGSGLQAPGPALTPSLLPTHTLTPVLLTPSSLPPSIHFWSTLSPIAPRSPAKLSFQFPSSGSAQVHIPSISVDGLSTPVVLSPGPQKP
# Method in brief: as §1
# GABPA = molecular target: T3, GABPA (Homo sapiens, UniProt Q06546 1-454); conditions: protein: recombinant; tags: N-terminal GST; dsDNA, one strand shown
# T3 sequence: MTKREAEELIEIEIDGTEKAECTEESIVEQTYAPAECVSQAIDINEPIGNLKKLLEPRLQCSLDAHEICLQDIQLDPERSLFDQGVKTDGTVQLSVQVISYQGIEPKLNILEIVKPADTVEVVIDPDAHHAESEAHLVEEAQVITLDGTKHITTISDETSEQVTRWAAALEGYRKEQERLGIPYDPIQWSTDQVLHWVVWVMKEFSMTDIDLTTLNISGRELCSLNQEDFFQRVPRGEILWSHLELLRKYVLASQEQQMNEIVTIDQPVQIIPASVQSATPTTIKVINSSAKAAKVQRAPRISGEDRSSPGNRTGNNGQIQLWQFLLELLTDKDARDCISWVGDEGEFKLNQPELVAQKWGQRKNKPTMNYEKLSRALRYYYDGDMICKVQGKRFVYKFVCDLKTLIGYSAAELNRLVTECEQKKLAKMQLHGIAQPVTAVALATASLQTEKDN
# Method in brief: as §1
# ERG = molecular target: T4, ERG (Homo sapiens, UniProt P11308 1-479); conditions: protein: recombinant; tags: N-terminal GST; dsDNA, one strand shown
# T4 sequence: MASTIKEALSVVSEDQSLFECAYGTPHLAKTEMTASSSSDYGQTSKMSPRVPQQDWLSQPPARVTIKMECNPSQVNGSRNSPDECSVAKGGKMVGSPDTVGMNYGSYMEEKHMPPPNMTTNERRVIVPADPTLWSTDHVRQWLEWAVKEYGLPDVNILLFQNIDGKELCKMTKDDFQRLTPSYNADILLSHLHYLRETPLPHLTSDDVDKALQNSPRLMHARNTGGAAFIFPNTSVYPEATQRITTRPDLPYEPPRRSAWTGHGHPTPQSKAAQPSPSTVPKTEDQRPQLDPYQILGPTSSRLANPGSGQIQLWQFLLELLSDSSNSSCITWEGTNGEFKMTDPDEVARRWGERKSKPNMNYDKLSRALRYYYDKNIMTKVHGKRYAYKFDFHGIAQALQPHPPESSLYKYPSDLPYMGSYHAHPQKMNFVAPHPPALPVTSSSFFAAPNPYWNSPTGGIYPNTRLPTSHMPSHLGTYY
# Method in brief: as §1
# ELF1 = ELF1 (Homo sapiens, UniProt P32519 1-619); conditions: protein: recombinant; tags: N-terminal GST; dsDNA, one strand shown
# Method in brief: as §1
# EHF = molecular target: T5, EHF (Homo sapiens, UniProt Q9NZC4 1-300); conditions: protein: recombinant; tags: N-terminal GST; dsDNA, one strand shown
# T5 sequence: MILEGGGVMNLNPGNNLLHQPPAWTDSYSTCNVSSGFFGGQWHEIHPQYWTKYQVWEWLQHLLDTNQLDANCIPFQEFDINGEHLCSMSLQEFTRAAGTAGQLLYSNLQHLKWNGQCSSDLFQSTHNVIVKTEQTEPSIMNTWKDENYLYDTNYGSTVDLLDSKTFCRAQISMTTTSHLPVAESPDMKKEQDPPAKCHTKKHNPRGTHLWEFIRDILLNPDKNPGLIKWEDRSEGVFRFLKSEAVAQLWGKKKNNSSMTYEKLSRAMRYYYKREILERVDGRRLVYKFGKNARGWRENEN
# Method in brief: as §1
# SPI1 = SPI1 (Homo sapiens, UniProt P17947 1-270); conditions: protein: recombinant; tags: N-terminal GST; dsDNA, one strand shown
# Method in brief: as §1
# SPIB = SPIB (Homo sapiens, UniProt Q01892 1-262); conditions: protein: recombinant; tags: N-terminal GST; dsDNA, one strand shown
# Method in brief: as §1
# FEV = molecular target: T6, FEV (Homo sapiens, UniProt Q99581 1-238); conditions: protein: recombinant; tags: N-terminal GST; dsDNA, one strand shown
# T6 sequence: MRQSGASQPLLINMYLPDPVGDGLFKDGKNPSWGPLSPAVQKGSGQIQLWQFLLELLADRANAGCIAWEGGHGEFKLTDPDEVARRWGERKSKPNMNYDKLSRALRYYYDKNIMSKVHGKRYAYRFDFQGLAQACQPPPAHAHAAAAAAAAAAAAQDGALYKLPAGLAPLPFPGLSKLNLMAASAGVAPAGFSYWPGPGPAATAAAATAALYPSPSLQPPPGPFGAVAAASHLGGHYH
# Method in brief: as §1
# ETV5 = ETV5 (Homo sapiens, UniProt P41161 1-510); conditions: protein: recombinant; tags: N-terminal GST; dsDNA, one strand shown
# Method in brief: as §1
# HSF1 = HSF1 (Homo sapiens, UniProt Q00613 1-529); conditions: protein: recombinant; tags: N-terminal GST; chain copies: 3; dsDNA, one strand shown
# Method in brief: as §1
# SPIC = molecular target: T7, SPIC (Homo sapiens, UniProt Q8N5J4 1-248); conditions: protein: recombinant; tags: N-terminal GST; dsDNA, one strand shown
# T7 sequence: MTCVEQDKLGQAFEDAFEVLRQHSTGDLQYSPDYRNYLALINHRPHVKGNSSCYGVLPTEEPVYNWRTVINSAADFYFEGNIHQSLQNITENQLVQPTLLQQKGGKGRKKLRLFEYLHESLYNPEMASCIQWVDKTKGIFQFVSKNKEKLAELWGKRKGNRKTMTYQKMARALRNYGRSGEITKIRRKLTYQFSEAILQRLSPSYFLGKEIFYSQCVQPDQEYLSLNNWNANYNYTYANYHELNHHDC
# Method in brief: as §1
# ELF4 = ELF4 (Homo sapiens, UniProt Q99607 1-663); conditions: protein: recombinant; tags: N-terminal GST; dsDNA, one strand shown
# Method in brief: as §1
# ELK4 = molecular target: T8, ELK4 (Homo sapiens, UniProt P28324-2 1-405); conditions: protein: recombinant; tags: N-terminal GST; dsDNA, one strand shown
# T8 sequence: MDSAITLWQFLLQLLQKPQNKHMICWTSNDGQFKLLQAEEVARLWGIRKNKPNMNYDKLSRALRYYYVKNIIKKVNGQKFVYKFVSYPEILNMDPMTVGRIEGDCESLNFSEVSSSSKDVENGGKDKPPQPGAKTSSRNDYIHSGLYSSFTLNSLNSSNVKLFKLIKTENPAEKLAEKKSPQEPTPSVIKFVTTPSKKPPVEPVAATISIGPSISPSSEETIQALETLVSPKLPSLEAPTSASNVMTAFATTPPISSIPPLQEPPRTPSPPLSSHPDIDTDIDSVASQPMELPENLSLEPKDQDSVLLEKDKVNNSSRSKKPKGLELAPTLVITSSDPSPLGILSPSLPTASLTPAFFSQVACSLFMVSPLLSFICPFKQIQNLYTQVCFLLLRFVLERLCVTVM
# Method in brief: as §1
# ETV2 = molecular target: T9, ETV2 (Homo sapiens, UniProt O00321 1-342); conditions: protein: recombinant; tags: N-terminal GST; dsDNA, one strand shown
# T9 sequence: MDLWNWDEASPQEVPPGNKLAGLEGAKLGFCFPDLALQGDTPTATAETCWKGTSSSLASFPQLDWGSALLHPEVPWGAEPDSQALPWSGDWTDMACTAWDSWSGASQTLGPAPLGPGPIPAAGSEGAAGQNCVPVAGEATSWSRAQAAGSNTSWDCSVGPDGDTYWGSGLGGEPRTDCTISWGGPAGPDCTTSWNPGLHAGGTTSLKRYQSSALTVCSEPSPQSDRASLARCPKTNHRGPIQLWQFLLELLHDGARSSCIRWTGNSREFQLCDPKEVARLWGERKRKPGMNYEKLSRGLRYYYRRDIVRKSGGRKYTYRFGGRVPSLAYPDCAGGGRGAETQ
# Method in brief: as §1
# ELF3 = molecular target: T10, ELF3 (Homo sapiens, UniProt P78545 1-371); conditions: protein: recombinant; tags: N-terminal GST; dsDNA, one strand shown
# T10 sequence: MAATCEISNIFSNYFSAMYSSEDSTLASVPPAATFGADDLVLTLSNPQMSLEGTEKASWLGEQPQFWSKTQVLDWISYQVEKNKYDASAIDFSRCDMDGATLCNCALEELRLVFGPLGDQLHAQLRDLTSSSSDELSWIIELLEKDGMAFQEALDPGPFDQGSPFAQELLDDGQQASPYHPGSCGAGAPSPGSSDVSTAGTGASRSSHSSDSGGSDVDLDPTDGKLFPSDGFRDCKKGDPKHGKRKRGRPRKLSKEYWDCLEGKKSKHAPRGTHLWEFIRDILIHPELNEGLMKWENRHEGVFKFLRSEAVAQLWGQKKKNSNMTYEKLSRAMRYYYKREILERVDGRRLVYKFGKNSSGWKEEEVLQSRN
# Method in brief: as §1
# CRX = CRX (Homo sapiens, UniProt O43186 1-299); conditions: protein: recombinant; tags: N-terminal GST; dsDNA, one strand shown
# Method in brief: as §1
# ETV1 = ETV1 (Homo sapiens, UniProt P50549 1-477); conditions: protein: recombinant; tags: N-terminal GST; dsDNA, one strand shown
# Method in brief: as §1
# Chain of CRX (O43186 whole entry): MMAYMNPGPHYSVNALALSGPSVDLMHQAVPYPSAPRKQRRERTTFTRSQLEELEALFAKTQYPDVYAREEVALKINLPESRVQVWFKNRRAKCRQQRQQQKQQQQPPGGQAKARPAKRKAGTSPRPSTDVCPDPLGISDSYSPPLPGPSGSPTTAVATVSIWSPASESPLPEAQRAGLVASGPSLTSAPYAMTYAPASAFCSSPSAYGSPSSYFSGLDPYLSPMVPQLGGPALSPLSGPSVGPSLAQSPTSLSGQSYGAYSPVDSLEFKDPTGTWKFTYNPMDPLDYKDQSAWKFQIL
# Chain of SPIB (Q01892 whole entry): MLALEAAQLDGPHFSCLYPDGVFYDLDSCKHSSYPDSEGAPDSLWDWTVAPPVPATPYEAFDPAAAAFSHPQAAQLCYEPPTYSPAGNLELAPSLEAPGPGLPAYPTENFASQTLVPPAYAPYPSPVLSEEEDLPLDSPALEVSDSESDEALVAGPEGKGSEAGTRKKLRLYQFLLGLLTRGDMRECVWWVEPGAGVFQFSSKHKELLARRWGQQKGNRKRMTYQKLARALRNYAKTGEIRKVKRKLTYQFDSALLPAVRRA
# Chain of ELF4 (Q99607 whole entry): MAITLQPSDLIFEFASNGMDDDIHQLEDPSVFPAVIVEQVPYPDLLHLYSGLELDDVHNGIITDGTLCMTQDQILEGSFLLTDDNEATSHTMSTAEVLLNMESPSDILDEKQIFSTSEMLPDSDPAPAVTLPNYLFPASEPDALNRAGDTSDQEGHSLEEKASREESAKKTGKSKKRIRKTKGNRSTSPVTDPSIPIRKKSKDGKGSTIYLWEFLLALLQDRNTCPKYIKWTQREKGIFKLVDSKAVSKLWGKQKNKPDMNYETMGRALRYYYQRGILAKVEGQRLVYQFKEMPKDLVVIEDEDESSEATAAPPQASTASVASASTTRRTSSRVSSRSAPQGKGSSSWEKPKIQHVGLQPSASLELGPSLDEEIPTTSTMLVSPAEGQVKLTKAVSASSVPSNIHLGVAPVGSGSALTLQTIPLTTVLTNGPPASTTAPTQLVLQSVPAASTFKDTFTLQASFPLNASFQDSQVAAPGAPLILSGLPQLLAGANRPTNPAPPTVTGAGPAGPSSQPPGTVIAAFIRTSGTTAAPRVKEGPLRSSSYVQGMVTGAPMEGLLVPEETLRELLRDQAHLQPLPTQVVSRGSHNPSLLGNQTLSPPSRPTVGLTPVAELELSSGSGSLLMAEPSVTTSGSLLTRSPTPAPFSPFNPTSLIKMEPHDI
# Chain of ETV5 (P41161 whole entry): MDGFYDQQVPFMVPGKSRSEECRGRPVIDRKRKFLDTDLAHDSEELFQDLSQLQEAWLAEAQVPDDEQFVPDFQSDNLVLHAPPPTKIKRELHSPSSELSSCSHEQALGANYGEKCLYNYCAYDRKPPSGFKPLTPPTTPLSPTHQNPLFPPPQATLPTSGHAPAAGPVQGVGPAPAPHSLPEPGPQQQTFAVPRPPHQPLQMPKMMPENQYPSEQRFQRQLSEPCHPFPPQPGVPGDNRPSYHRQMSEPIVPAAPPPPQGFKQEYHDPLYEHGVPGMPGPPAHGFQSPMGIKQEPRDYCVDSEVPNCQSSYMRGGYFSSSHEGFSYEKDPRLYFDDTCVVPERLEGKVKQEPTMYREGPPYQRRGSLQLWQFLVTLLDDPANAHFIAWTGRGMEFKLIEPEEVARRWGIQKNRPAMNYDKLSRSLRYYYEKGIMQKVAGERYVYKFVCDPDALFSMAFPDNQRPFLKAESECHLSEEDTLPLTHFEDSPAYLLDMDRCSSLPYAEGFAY
# Chain of ELF1 (P32519 whole entry): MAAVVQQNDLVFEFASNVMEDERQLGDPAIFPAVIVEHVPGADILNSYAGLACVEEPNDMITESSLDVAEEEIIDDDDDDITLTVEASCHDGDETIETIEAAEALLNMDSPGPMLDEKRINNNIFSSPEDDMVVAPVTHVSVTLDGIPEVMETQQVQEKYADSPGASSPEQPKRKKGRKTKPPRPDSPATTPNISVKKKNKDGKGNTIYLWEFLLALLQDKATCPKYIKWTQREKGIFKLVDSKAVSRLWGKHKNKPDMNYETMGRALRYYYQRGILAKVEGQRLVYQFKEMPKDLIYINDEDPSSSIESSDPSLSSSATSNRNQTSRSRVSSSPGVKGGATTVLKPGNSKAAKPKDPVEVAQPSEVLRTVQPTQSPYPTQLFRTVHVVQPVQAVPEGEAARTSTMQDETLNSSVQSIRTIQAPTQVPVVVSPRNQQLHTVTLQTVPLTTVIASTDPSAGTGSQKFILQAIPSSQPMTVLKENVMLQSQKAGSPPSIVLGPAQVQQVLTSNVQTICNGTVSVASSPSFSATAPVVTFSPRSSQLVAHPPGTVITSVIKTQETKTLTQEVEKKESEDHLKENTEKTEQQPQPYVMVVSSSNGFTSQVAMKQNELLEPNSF
# Chain of HSF1 (Q00613 whole entry): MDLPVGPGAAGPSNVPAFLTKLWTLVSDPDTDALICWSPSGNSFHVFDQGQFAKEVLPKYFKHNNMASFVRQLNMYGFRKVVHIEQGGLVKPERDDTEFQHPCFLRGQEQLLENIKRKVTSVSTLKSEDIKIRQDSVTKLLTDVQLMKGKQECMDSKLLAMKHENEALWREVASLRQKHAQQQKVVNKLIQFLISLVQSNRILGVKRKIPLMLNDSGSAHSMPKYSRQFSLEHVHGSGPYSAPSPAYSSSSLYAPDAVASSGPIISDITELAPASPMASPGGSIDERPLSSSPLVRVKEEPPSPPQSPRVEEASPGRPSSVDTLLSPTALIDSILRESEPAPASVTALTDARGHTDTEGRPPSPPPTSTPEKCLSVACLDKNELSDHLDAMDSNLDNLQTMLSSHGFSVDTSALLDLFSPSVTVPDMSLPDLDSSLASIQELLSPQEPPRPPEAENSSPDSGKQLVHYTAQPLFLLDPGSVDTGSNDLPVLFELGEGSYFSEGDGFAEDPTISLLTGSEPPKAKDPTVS
# Chain of ETV1 (P50549 whole entry): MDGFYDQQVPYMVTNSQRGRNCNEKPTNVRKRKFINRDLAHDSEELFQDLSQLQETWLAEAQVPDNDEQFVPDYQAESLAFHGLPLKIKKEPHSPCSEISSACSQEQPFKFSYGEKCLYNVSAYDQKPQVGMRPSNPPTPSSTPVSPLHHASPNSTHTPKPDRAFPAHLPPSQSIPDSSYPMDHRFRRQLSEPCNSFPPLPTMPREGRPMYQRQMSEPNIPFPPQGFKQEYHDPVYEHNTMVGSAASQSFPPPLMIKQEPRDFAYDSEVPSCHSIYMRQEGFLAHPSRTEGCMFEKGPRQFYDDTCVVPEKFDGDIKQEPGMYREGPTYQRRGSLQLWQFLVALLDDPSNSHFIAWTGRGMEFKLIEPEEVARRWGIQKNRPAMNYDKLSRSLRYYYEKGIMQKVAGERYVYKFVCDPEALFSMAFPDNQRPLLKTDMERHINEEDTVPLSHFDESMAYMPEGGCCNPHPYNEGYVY
sequence,measurement,setting,value
AATCAG,binding signal,FLI1,"1.1 fold enrichment (6-mer frequency, TF over GST control)"
same,binding signal,ELK1,"1.05 fold enrichment (6-mer frequency, TF over GST control)"
same,binding signal,GABPA,"1.19 fold enrichment (6-mer frequency, TF over GST control)"
same,binding signal,ERG,"1.07 fold enrichment (6-mer frequency, TF over GST control)"
same,binding signal,ELF1,"1.1 fold enrichment (6-mer frequency, TF over GST control)"
same,binding signal,EHF,"1.02 fold enrichment (6-mer frequency, TF over GST control)"
same,binding signal,SPI1,"1.04 fold enrichment (6-mer frequency, TF over GST control)"
same,binding signal,SPIB,"1.19 fold enrichment (6-mer frequency, TF over GST control)"
same,binding signal,FEV,"1.07 fold enrichment (6-mer frequency, TF over GST control)"
same,binding signal,ETV5,"1.15 fold enrichment (6-mer frequency, TF over GST control)"
same,binding signal,HSF1,"1.19 fold enrichment (6-mer frequency, TF over GST control)"
same,binding signal,SPIC,"1.2 fold enrichment (6-mer frequency, TF over GST control)"
same,binding signal,ELF4,"1.05 fold enrichment (6-mer frequency, TF over GST control)"
same,binding signal,ELK4,"1.16 fold enrichment (6-mer frequency, TF over GST control)"
same,binding signal,ETV2,"1.01 fold enrichment (6-mer frequency, TF over GST control)"
same,binding signal,ELF3,"1.14 fold enrichment (6-mer frequency, TF over GST control)"
same,binding signal,CRX,"1.42 fold enrichment (6-mer frequency, TF over GST control)"
same,binding signal,ETV1,"1.01 fold enrichment (6-mer frequency, TF over GST control)"
